# Bioassay records deposited in PubChem BioAssay by several laboratories.
# The list is not random: actives were taken first. Their share in the collection is about 2.5%.
# Mcl1-Noxa inh: disrupts binding of human Mcl-1 to Noxa peptide | AID 1022 | Q07820 | TR-FRET Mcl-1/Noxa peptide binding, 2 h | actives 1.5% (n = 220,000) | inhibition, % at 21.7 µM;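 active = compounds that cut the protein-peptide binding signal by more than 50% relative to plate controls in a single-dose test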;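 also: His-tagged Mcl-1 with rhodamine Noxa BH3 peptide and terbium anti-His antibody; 0% = Mcl-1 plus Noxa peptide wells and 100% = peptide-only wells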
# 14-3-3 Bad inh: disrupts binding of bovine 14-3-3 zeta to phospho-Bad peptide. P63103. TR-FRET 14-3-3zeta/Dy647-pBad peptide displacement, 1 h. inhibition, % at 21.7 µM. actives 0.71% (n = 220,000). AID 781;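 active = inhibition above about 70%, limit read from the data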;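 also: 0% = full 14-3-3 plus peptide FRET controls and 100% = background without 14-3-3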
# Target sequence (P63103 whole entry, looked up): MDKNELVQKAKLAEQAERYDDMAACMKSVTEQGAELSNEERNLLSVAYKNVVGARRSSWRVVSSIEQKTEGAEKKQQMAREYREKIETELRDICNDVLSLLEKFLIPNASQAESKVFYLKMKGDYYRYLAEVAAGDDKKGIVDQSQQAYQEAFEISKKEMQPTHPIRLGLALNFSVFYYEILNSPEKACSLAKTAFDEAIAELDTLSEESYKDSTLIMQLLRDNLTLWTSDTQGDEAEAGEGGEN
# Mcl1 Bid PPI: Mcl-1/Bid interaction inhibition. Q07820. AID 1021. TR-FRET Mcl-1/Bid-Dy647 peptide binding, 1536-well. inhibition, % at 21.7 µM. actives 0.97% (n = 220,000);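 active = compounds that cut the binding signal by more than half at the single screening dose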;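 also: His-tagged Mcl-1 with europium anti-His antibody binding Bid BH3 peptide; 0% = Mcl-1 plus peptide wells and 100% = peptide-only wells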
# Bim-Mcl-1: disrupts Bim peptide binding to human Mcl-1 | Q07820 | Bead-based flow cytometry, Bim peptide-Mcl-1 binding | inhibition, % at 10 µM | actives 0.1% (n = 190,000); in the data active = inhibition above about 40%;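 also: 0% = no compound tracer wells and 100% = peptide blocker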
# MCL1 BIM primary: disrupts human MCL1 binding to BIM-BH3 peptide; Q07820; GST-MCL1 / FITC-Bim-BH3 fluorescence polarization; inhibition, % at 10.9 µM; actives 0.68% (n = 320,000); AID 2057;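 active = inhibition above the mean inhibition of all tested compounds plus 3 SD, set per campaign, cut at about 40% in these data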;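 also: 0% = DMSO wells and 100% = unlabeled Bim-BH3 peptide control; higher means more loss of mP so more displacement of Bim peptide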
# Bcl-xL conf: Bcl-xL (human) inhibition, MCL1 counter-screen confirmation. shares compounds with MCL1 BIM primary. GST-Bcl-xL / FITC-Bim BH3 peptide FP binding. inhibition, % at 10.9 µM. actives 54% (n = 1,700);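 active = inhibition above a cutoff equal to the mean inhibition of all tested compounds plus 3 SD, cut at about 30% in these data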;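 also: 0% = DMSO wells and 100% = unlabeled Bim BH3 control peptide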
# Target sequence (Q07817 whole entry, looked up): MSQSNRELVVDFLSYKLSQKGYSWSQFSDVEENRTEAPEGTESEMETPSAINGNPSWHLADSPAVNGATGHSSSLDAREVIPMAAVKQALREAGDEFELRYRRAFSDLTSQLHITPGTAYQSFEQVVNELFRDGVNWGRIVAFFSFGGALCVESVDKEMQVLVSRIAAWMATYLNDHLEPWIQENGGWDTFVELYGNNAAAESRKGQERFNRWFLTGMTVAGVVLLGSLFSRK
# MCL1 BIM confirm: MCL1-BIM-BH3 interaction inhibition, confirmation | shares compounds with MCL1 BIM primary | GST-MCL1 / FITC-Bim-BH3 fluorescence polarization | inhibition, % at 10.9 µM | actives 61% (n = 1,700) | AID 2168;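 active = inhibition above the average of all tested compounds plus 3 SD, cut at about 40% in these data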;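 also: 0% = DMSO wells and 100% = unlabeled Bim-BH3 control peptide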
# * = called active by the depositor; · = no result given; + = active, no number; ! = repeats disagree.
SMILES,Mcl1-Noxa inh,14-3-3 Bad inh,Mcl1 Bid PPI,Bim-Mcl-1,MCL1 BIM primary,Bcl-xL conf,MCL1 BIM confirm
FC(F)(F)c1cccc(-n2nnnc2C2(N3CCOCC3)CCCCC2)c1,9.1,2.5,-13.1,0.0,-0.3,·,·
COc1cccc(-n2c(/C=C/c3ccc(O)c(O)c3)nc3ccccc3c2=O)c1,55.8*,-2.4,-6.3,-1.0,10.9,·,·
COCCCNC(=O)Cn1cc(/C=C2\C(=O)NC(=O)N(c3ccccc3F)C2=O)c2ccccc21,·,·,·,·,100.0*,117.3*,133.3*
COc1ccc(N2C(=O)NC(=O)/C(=C\c3ccc([N+](=O)[O-])s3)C2=O)cc1,50.9*,4.5,-14.8,1.0,41.0*,43.8*,54.6*
O=C1NC(=O)N(Cc2ccc(F)cc2)C(=O)/C1=C\c1ccc([N+](=O)[O-])s1,93.0*,8.3,30.6,·,40.4*,16.8,43.6*
O=[N+]([O-])c1cccc(O)c1,·,·,·,·,0.1,·,·
O=c1[nH]c(O)c(C=NCCc2ccccc2)c(=O)[nH]1,-0.7,4.0,-42.4,·,0.1,·,·
CCOC(=O)c1c(NC(=O)c2c(N)n(CCCOC)c3nc4ccccc4nc23)sc2c1CCCC2,-11.8,1.0,-15.9,0.0,-4.4,·,·
CCOC(=O)C1=C(N)Oc2cc(C)oc(=O)c2C12C(=O)N1c3c(cccc32)C(C)CC1(C)C (stereo not given),2.4,70.3*,-31.9,-1.0,6.2,·,·
O=C1NC(=S)NC(=O)C1=Cc1cccn1-c1ccc(O)cc1,76.3*,39.2,-38.4,0.0,·,·,·
CCOC(=O)C(O)(c1ccc(N(CC)C(=O)OC)cc1)C(F)(F)F (stereo not given),12.1,-9.7,2.7,-3.0,0.7,·,·
C=CP(=O)(O)c1ccccc1,28.7,16.6,55.4*,-1.0,7.5,·,·
O=c1[nH]c(=O)n(C2CCCCC2)c(O)c1C=Nc1ccc(N2CCOCC2)cc1,13.4,-0.3,-90.7,0.0,1.9,·,·
O=C(c1ccc2nc(-c3ccco3)c(-c3ccco3)nc2c1)N1CCC2(CC1)OCCO2,78.3*,17.8,5.6,4.0,69.0*,33.6*,38.7
CN1C(=O)/C(=C/c2cccn2-c2ccc3ccccc3c2)C(=O)NC1=S,1.9,25.3,-20.9,0.0,22.5,·,·
O=C1C2CCCN2C(c2cccc(Cl)c2)N1c1ccccn1 (stereo not given),-8.8,-1.2,2.5,-2.0,4.7,·,·
O=c1[nH]c(O)c(/C=C2\C=Nc3ccc(OCc4ccccc4)cc32)c(=O)[nH]1,·,·,·,·,188.0*,125.5*,153.1*
Cc1cccc(N2C(=O)NC(=O)/C(=C\c3cnc(-c4ccccc4)nc3)C2=O)c1,40.6,-15.5,9.3,1.0,-3.2,·,·
N/C(=N\N=C\c1ccc(O)cc1O)N[N+](=O)[O-],-6.4,-6.2,-136.5,0.0,13.1,·,·
O=C1NC(=S)N(c2ccccc2)C(=O)/C1=C/c1ccco1,·,·,·,·,52.7*,17.6,24.5
O=c1[nH]c(=S)[nH]c(O)c1N=Nc1ccc(S(=O)(=O)N2CCc3ccccc32)cc1,56.1*,-2.1,-35.4,-5.0,16.4,·,·
CN1CCC2(CC1)C(C#N)=C(N)NC(S)=C2C#N,44.0,5.7,-42.4,-5.0,118.3*!,89.9*,103.6*
O=C1NC(=O)N(c2ccccc2F)C(=O)/C1=C/c1ccc(Sc2nc3ccccc3[nH]2)o1,66.2*,22.9,30.5,12.0,58.6*,40.6*,66.2*
NC(N)=N/N=C/c1cn(-c2ccccc2)nc1-c1cccs1,26.4,15.5,5.0,-5.0,9.6,·,·
CN1C[C@H](CO)C=C2c3cccc4[nH]cc(c34)C[C@H]21,19.3,10.8,-22.7,1.0,79.1*,65.1*,86.7*
SMILES,Mcl1-Noxa inh,14-3-3 Bad inh,Mcl1 Bid PPI,Bim-Mcl-1,MCL1 BIM primary,Bcl-xL conf,MCL1 BIM confirm
CC(C)[C@@]1(NC(=O)[C@@H]2C=C3c4cccc5[nH]cc(c45)C[C@H]3N(C)C2)O[C@@]2(O)[C@@H]3CCCN3C(=O)[C@H](Cc3ccccc3)N2C1=O,24.2,2.1,-9.3,5.0,·,·,·
COc1ccc(-n2c(O)c(C(C)=NCCCn3ccnc3)c(=O)[nH]c2=O)cc1,3.9,-4.1,-62.1,0.0,-0.9,·,·
Cc1ccc(N2C(=O)NC(=O)/C(=C/c3cnc(-c4ccccc4)nc3)C2=O)cc1C,75.0*,16.6,19.6,-1.0,-9.9,·,·
O=C1C(Cl)=CC(=Nc2ccc(O)cc2)C=C1Cl,·,·,·,·,43.6*,40.4*,59.9*
CCn1cc(C=C2C(=O)NC(=O)NC2=O)c2ccccc21,·,·,·,·,148.0*,112.1*,123.1*
O=c1[nH]c2ccccc2n1CCCN1CCC(n2c(=O)[nH]c3cc(Cl)ccc32)CC1,23.2,92.3*,-9.4,0.0,54.0*,9.7,5.8
CCOc1cccc(N2C(=O)/C(=C/c3ccco3)C(=O)NC2=S)c1,·,·,·,·,-4.8,·,·
COC(=O)C1=C(c2cccc(OCc3ccccc3)c2)C[C@@H]2CC[C@H]1N2C(=O)NCCCOC(C)C,·,·,·,·,9.2,·,·
Fc1ccc2c(c1)nnn2C1CCN(Cc2nnnn2C2CCCCC2)CC1,9.3,79.6*,-10.5,-2.0,3.9,·,·
Nc1c(C(=O)NCc2ccco2)c2nc3ccccc3nc2n1Cc1ccccc1,34.0,5.1,4.2,3.0,-7.6,·,·
Cc1nc2cc(F)ccc2n1C1CCN(Cc2nnnn2CCc2ccccc2)CC1,27.8,80.2*,21.1,0.0,2.2,·,·
O=C(O)c1cccc2c1NC(C(=O)O)C1CC(Sc3ccccc3[N+](=O)[O-])C(Cl)C21 (stereo not given),94.0*,28.5,0.6,0.0,99.6*,49.9*,106.2*
CCOCCN1CCN(c2nnc3n2-c2ccc(Cl)cc2C(c2ccccc2Cl)=NC3)CC1,-13.4,2.9,-9.5,-2.0,7.0,·,·
Cc1cccc2c1=NC(=O)/C(=C/c1c(O)[nH]c(=O)[nH]c1=O)C=2,19.4,3.6,-12.2,-3.0,1.2,·,·
O=c1[nH]c(=O)n(Cc2ccc(F)cc2)c(O)c1C=Nc1ccc(Cl)cc1,21.2,-5.7,3.2,-2.0,-3.1,·,·
COc1ccc2c3c1OC1C(O)C=CC4C(C2)[N+](C)(C)CCC341 (stereo not given),·,·,·,·,-15.9,·,·
Clc1cccc(N2CCNCC2)c1,·,·,·,·,-5.1,·,·
O=C1NC(=O)N(Cc2ccc(F)cc2)C(=O)/C1=C\c1ccc(N2CCCC2)cc1,35.2,-6.5,-34.5,·,-98.5,·,·
Nc1c(C(=O)NCc2ccco2)c2nc3ccccc3nc2n1CCN1CCOCC1,19.0,-7.1,-6.1,13.0,5.7,·,·
NC(Cc1cc(O)c(O)cc1O)C(=O)O (stereo not given),·,·,·,·,95.4*,54.6*,96.1*
CCOc1cccc(OCC)c2c(C)[n+](CC3CCCO3)c(C)c1-2 (stereo not given),26.6,54.0,35.9,-3.0,62.0*,16.5,16.9
